Assay outcomes: PubChem BioAssay, several laboratories
An excerpt weighted towards active compounds, which were near 2.6% of everything screened.
LGR2 inh = Drosophila LGR2 receptor signaling inhibition | HEK293 LGR2, CRE-luciferase, bursicon-stimulated, 4 h | 380,000 tested, 0.35% active | inhibition, % at 9.99 µM | AID 720647;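 active = drop in luminescence signal, shown as inhibition above about 50% in the replicate tests, limit read from the data, passing the limit was not always enough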;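 note: agonist challenge used bursicon conditioned medium at about half maximal strength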
CF NFkB block = cystic fibrosis NF-kB activation inhibition | KKLEB NF-kB-GFP reporter, PAF-induced, GFP fluorescence overnight | inhibition, % at 5 µM | 360,000 tested, 0.86% active;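 active = at least 50% inhibition at 5 µM, scaled per plate between neutral and stimulator controls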;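 note: PAF is a Pseudomonas aeruginosa culture filtrate used as stimulus; plate controls were PAF-stimulated DMSO wells for no effect and unstimulated DMSO wells for full effect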
TWEAK Fn14 block = blocks TWEAK-Fn14 interaction in a reporter cell assay; TWEAK-stimulated Fn14 reporter cells, luciferase luminescence, 8 h; inhibition, % at 10 µM; 360,000 tested, 2% active; in the data active = inhibition above about 50%
TROY signal inh = blocks TROY-dependent signaling in reporter cells; Q293 LMP1-TROYcd NF-kB luciferase reporter, 4 h; inhibition, % at 10 µM; 360,000 tested, 0.98% active; AID 1347056;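 active = compounds whose plate-normalised and pattern-corrected inhibition of the luciferase reporter signal at the single screening dose is 50% or more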
KKLEB tox = counter-screen for CF NF-kB inhibitors: cytotoxicity | KKLEB CF airway cells viability, ATPlite luminescence, overnight; hits give low values; cells stimulated with P. aeruginosa culture filtrate | activity change (cytotoxicity), % at 5 µM | 360,000 tested, 0.36% active;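 active = corrected activity change at or below -50% at 5 µM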
EWS-Fli block = inhibitors of EWS/Fli oncoprotein transcriptional activity; A673 NR0B1-luciferase reporter, viability-normalised; inhibition, % at 12.6 µM; 350,000 tested, 0.67% active;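 active = mean inhibition of at least 50% after viability correction, with every replicate also passing that limit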;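 note: firefly luciferase signal divided by Alamar Blue viability fluorescence both relative to DMSO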
* marks the source's active call; other numbers are inactive results.

For CC1(c2ccccc2)O[C@@H]2C[C@H]3[C@@H]4CCC5=CC(=O)C=C[C@]5(C)[C@@]4(F)[C@@H](O)C[C@]3(C)[C@]2(C(=O)CO)O1 (stereo not given in full) the results were LGR2 inh 7, CF NFkB block 72*, TWEAK Fn14 block 0, TROY signal inh 32, KKLEB tox 38 and EWS-Fli block 4.
Screening CCCNC(=O)N1[C@@H]2CN(C(=O)CC)c3ccccc3[C@@H]2[C@@H]1CO returned LGR2 inh 0 and EWS-Fli block -3.
Screening CC(=O)CSc1nc2cc3c(cc2cc1C#N)OCCO3 returned LGR2 inh 61*, CF NFkB block -91, TWEAK Fn14 block 84*, TROY signal inh 40, KKLEB tox 10 and EWS-Fli block 24.
Screening CC[C@@H](NS(=O)(=O)c1ccc(C)cc1)C(=O)Oc1ccc2c3c(c(=O)oc2c1)CCC3 returned LGR2 inh -3, CF NFkB block -8, TWEAK Fn14 block -12, TROY signal inh 34 and KKLEB tox 6.
For C[C@H](NC(=O)[C@@H]1N[C@@H]2c3ccc(-c4cccnc4)c(=O)n3C[C@@H]2[C@H]1CO)c1ccccc1 the results were LGR2 inh 12 and EWS-Fli block -7.
Screening O=C1C=C(Nc2ccccc2C(=O)O)c2ccccc2C1=O returned LGR2 inh 7, CF NFkB block -6, TWEAK Fn14 block -37, TROY signal inh -24, KKLEB tox 4 and EWS-Fli block -32.
`COc1cc(C(=O)c2nccc3cc(OC)c(OC)cc23)c([N+](=O)[O-])cc1OC` gave LGR2 inh -13, CF NFkB block 86*, TWEAK Fn14 block -28, TROY signal inh 19, KKLEB tox -34 and EWS-Fli block 5.
CC1CC2(C)C(=CC1=O)CCC1C2C(O)CC2(C)C1CCC2(O)C(=O)CO (stereo not given) was read as LGR2 inh -2, CF NFkB block 67*, TWEAK Fn14 block -5, TROY signal inh 14, KKLEB tox 10 and EWS-Fli block -5.
`N/C(=N\c1nc2ccccc2o1)NC(=O)/C=C/c1ccccc1` gave LGR2 inh 3, CF NFkB block -4, TWEAK Fn14 block 55*, TROY signal inh 40, KKLEB tox 4 and EWS-Fli block -11.
C=CCn1c(-c2ccc(S(=O)(=O)N3CCOCC3)cc2)csc1=Nc1ccccc1 was read as CF NFkB block -5, TWEAK Fn14 block 24, TROY signal inh 20 and KKLEB tox 5.
CCC(=O)Nc1cccc(C(=O)/C=C/c2cc(Br)ccc2OC)c1 was read as CF NFkB block 12, TWEAK Fn14 block 94*, TROY signal inh 6 and KKLEB tox 6.
`Cc1nn(Cc2cccc(F)c2)c(C)c1NC(=O)c1ccc(COc2ccccc2Cl)cc1` gave LGR2 inh 19, CF NFkB block -11, TWEAK Fn14 block 70*, TROY signal inh 44 and KKLEB tox 10.
CC(C)(C)c1ccc(-c2nc3cc(N)ccc3o2)cc1 was read as CF NFkB block 18, TWEAK Fn14 block 69*, TROY signal inh 64*, KKLEB tox -49 and EWS-Fli block 6.
C[C@H](CO)N1C[C@H](C)[C@H](CN(C)Cc2ccncc2)Oc2ncc(C#CCN(C)C)cc2C1=O was read as LGR2 inh 1 and EWS-Fli block -10.
Screening Cc1c(C(=O)N2CCc3ccccc3C2)sc2nc(-c3ccccc3)cn12 returned CF NFkB block 0, TWEAK Fn14 block -19, TROY signal inh -17 and KKLEB tox 7.
For Brc1ccc(NCc2cccc3ccccc23)nc1 the results were CF NFkB block -21, TWEAK Fn14 block -10, TROY signal inh -28 and KKLEB tox 1.
Screening COc1ccc(/C=C/C(=O)N2CC(C)OC(C)C2)cc1OC (stereo not given) returned LGR2 inh 2, CF NFkB block 0, TWEAK Fn14 block -8, TROY signal inh 10, KKLEB tox -13 and EWS-Fli block 7.
For Cc1ccccc1/C=N/Nc1nc2ccccc2[nH]1 the results were LGR2 inh -59, CF NFkB block -23, TWEAK Fn14 block 7, TROY signal inh -29, KKLEB tox 6 and EWS-Fli block -123.
For N#CCC(=O)N/N=C/c1cn(Cc2cccc3ccccc23)c2ccccc12 the results were LGR2 inh -10, CF NFkB block 2, TWEAK Fn14 block 14, TROY signal inh 32, KKLEB tox -10 and EWS-Fli block 53*.
Cc1oc(-c2ccc3c(c2)OCCO3)cc1C(=O)NCC(=O)O was read as LGR2 inh -67, CF NFkB block -45, TWEAK Fn14 block 19, TROY signal inh 2, KKLEB tox 3 and EWS-Fli block -64.
Screening COc1cccc(OC)c1Nc1nc(C)nc2c1nnn2Cc1ccccc1Cl returned LGR2 inh 8, CF NFkB block 10, TWEAK Fn14 block 18, TROY signal inh 13, KKLEB tox 4 and EWS-Fli block 3.
For COc1ccc(-c2[nH]ncc2CNC(C)CCn2cccn2)c(F)c1 (stereo not given) the results were LGR2 inh 4, CF NFkB block 30, TWEAK Fn14 block 18, TROY signal inh -4, KKLEB tox -20 and EWS-Fli block 5.
`O=C1c2ccccc2C(Nc2ccc3c(c2)OCCO3)N1Cc1ccc2c(c1)OCO2` (stereo not given) gave LGR2 inh -10, CF NFkB block 9, TWEAK Fn14 block 74*, TROY signal inh 63*, KKLEB tox 8 and EWS-Fli block 19.
For COc1ccc(NC(=O)Nc2ccc3c(c2)C(=O)N([C@H](C)CO)C[C@@H](C)[C@H](CN(C)C(=O)Nc2ccc4c(c2)OCO4)OCCCC[C@@H](C)O3)cc1 the results were LGR2 inh -2 and EWS-Fli block 9.
For CC(C)CC#Cc1ccc2c(c1)O[C@H](CN(C)Cc1cccc(F)c1)[C@@H](C)CN([C@H](C)CO)S2(=O)=O the results were LGR2 inh -1 and EWS-Fli block 26.
Screening Cn1c(NCC(O)c2ccccc2)nc2c1c(=O)n(Cc1ccc(Cl)c(Cl)c1)c(=O)n2C (stereo not given) returned LGR2 inh 25, CF NFkB block 4, TWEAK Fn14 block 49, TROY signal inh 54* and KKLEB tox -4.
Cc1ccc(NC(=O)c2ccc3c(c2)OCCO3)cc1S(=O)(=O)Nc1cccc(Cl)c1 was read as LGR2 inh -32, CF NFkB block 13, TWEAK Fn14 block 62*, TROY signal inh 59*, KKLEB tox 12 and EWS-Fli block -67.
Screening COc1ccc(NC(=O)N(C)C[C@@H]2Oc3ccc(N(C)C)cc3CC(=O)N([C@H](C)CO)C[C@H]2C)cc1 returned LGR2 inh -20.
Screening COc1ccc(/C=C/C(=O)NCC(=O)N=Nc2c(O)[nH]c3ccc([N+](=O)[O-])cc23)cc1 returned LGR2 inh 42, CF NFkB block 78*, TWEAK Fn14 block -13, TROY signal inh -2, KKLEB tox -45 and EWS-Fli block -2.
For CCC(=O)N1[C@@H]2c3ccc(-c4ccc(F)cc4)c(=O)n3C[C@@H]2[C@@H](CO)[C@@H]1C(=O)NC1CCC1 the results were LGR2 inh 5 and EWS-Fli block -5.
